# Experimental data: PubChem BioAssay AID2314 (National Center for Advancing Translational Sciences (NCATS), 2010)
# Where “and” joins values, the source holds several entries; their conditions need not be identical. Equal values may be shown once. The campaign covered roughly 300,000 compounds. About 37,000 (12%) were called active. Rule as the data show it: active = max response mostly above about 13% (no sharp cut-off); inactive = mostly below about 14%. For the sample, actives were picked, then their nearest neighbours and some compounds at random.
# Assay: Cycloheximide Counterscreen for Small Molecule Inhibitors of Shiga Toxin; also: read at 38.3 µM for the half of the compounds with a filed dose; 0% is about no effect
# Details: cell reporter, cycloheximide protein synthesis inhibition counterscreen; active compounds read high
row,Compound,max response
1,O=C(/C=C/c1ccc(Cl)cc1)Nc1ccc(Br)cn1,14.3% (inactive)
2,Cc1cc(-c2ccc(C)c(S(=O)(=O)Nc3ccc(S(N)(=O)=O)cc3)c2)on1,4.89% (inactive)
3,COCc1c(C(=O)N/N=C/C2CC=CCC2)nnn1-c1nonc1N (configuration not stated),1.58% (inactive)
4,O=C(CNC(=O)Cc1ccccc1)N=Nc1c(O)[nH]c2ccc(Br)cc12,-2.22% (inactive)
5,Cn1c(CC2Sc3ccccc3NC2=O)nnc1SCC(=O)c1ccc(Cl)cc1 (configuration not stated),6.52% (inactive)
6,CC(=O)Nc1ccccc1C(=O)C(=O)Nc1ccc(F)cc1,11.7% (inactive)
7,Cc1ccc(C(=O)Cc2nnc(C)s2)cc1,43.7% (active)
8,CC1CC(C)CN(CCCNC(=O)c2csc3c2CCCCC3)C1 (configuration not stated),13.5% (inactive)
9,O=S(=O)(/C=C/c1ccccc1)NCCc1ccccn1,10.5% (inactive)
10,CCc1ccc(NC(=O)CCNS(=O)(=O)c2cccs2)cc1,21.6% (active)
11,CCC(CC)C(=O)N1CCN(c2cccc(C)c2C)CC1,4.17% (inactive)
12,O=C(NCCOc1ccccc1)c1ccccc1,68.1% (active)
13,COc1cccc(NC(=O)[C@H](Cc2c[nH]c3ccccc23)NC(=O)[C@@H]2Cc3ccccc3CN2)c1,8.96% (inactive)
14,COc1ccc(C(=O)NNC(=O)c2cnccn2)cc1[N+](=O)[O-],1.13% (inactive)
15,N#Cc1c(Cl)nc(-c2cccnc2)nc1-c1ccccc1,-2.59% (inactive)
16,Cc1ccc(NC(=O)/C(=C/c2ccc([N+](=O)[O-])cc2)NC(=O)c2ccccc2)cc1,-3.41% (inactive)
17,CC(NC(=O)Nc1ccccc1)c1ccccc1 (configuration not stated),14.1% (inactive)
18,CCOC(=O)NN1C(=O)c2ccccc2NC1c1ccccc1O (configuration not stated),-0.209% (inactive)
19,O=C1C(=O)N(CCN2CCOCC2)C(c2cccc(Cl)c2)/C1=C(/O)c1ccc2c(c1)OCO2 (configuration not stated),1.71% (inactive)
20,Cc1cccc(N(C(=O)Cn2nnc(-c3ccc(C)o3)n2)C(C(=O)NC2CCCC2)c2ccncc2)c1 (configuration not stated),1.36% (inactive)
21,CCC1CCc2c(sc(NC(C)=O)c2C#N)C1 (configuration not stated),14.2% (active)
22,Cc1ccc(Cl)c(OCC(=O)N2CCc3ccccc3C2)c1,30% (active)
23,O=C(N/N=C/c1cc2c(cc1Br)OCO2)C1COc2ccccc2O1 (configuration not stated),52.6% (active)
24,COc1ccc(-c2ccc(C3C4C=CCCC4(C)C(=O)N3Cc3ccccc3)c(F)c2)cc1OC (configuration not stated),12.4% (inactive)
25,O=C(Cc1cccs1)N/N=C/c1ccc(OCc2ccccc2)cc1,-2.21% (inactive)
26,CCN(CC(=O)Nc1ccccc1OC)C(=O)Cn1cnc2ccccc2c1=O,1.69% (inactive)

row,Compound,max response
1,COC(=O)[C@H](Cc1ccccc1)NC(=O)[C@@H]1C[C@H]1[C@@H](NC(=O)OCc1ccccc1)c1ccccc1,-3.05% (inactive)
2,CCN1CCN(c2sc(S(C)(=O)=O)nc2S(=O)(=O)c2ccc(Cl)cc2)CC1,13.5% (inactive)
3,COCCCNC(=O)C1CC(=O)N(CCc2ccc(F)cc2)C1 (configuration not stated),-0.645% (inactive)
4,COc1cccc(C(=O)CC(=O)C(=O)Nc2ccc([N+](=O)[O-])cc2C)c1,-0.608% (inactive)
5,Cc1nn(-c2ccccc2)c(-n2cccc2)c1C(=O)O,-4.68% (inactive)
6,NC(=O)c1c(NC(=O)c2ccccc2)sc2c1CCCC2,31.6% (active)
7,CCc1c(C)nc2cc(C)[nH]n2c1=O,-1.78% (inactive)
8,CC1CCN(C(=O)Cn2nnnc2CN2CCOCC2)CC1,-2.13% (inactive)
9,CC(=O)N[C@@H](C)C(=O)N1CCC(n2nccc2NC(=O)CCCc2ccccc2)CC1,24.6% (active)
10,O=C(CNC(=O)c1cccnc1)N/N=C/c1cccnc1,-3.21% (inactive)
11,COc1cccc2c(N/N=C/c3ccco3)cc(C)nc12,18.9% (inactive)
12,COc1ccc(OC)c(S(=O)(=O)Nc2cccc(-c3ccc4nncn4n3)c2)c1,-3.34% (inactive)
13,Cc1nonc1NC(=O)c1oc2ccccc2c1C,35.8% (active)
14,COC(=O)Nc1nc2ccc(Sc3ccccc3)cc2[nH]1,27.6% (active)
15,Cc1nn2cc(-c3ccc(Cl)cc3)cnc2c1Br,23.7% (active)
16,CCc1ccc(NC(=O)C(=O)NNC(=O)c2cccs2)cc1,27.8% (active)
17,CCOC(=O)c1ccc(NC(=O)c2cccnc2)cc1,38.1% (active)
18,O=c1c2ccccc2[nH]c(=S)n1CCN1CCC(=C(c2ccc(F)cc2)c2ccc(F)cc2)CC1,-1.14% (inactive)
19,CCCCNC(=O)C1(O)c2ccccc2NC(=O)N1c1ccc(Cl)cc1 (configuration not stated),7.78% (inactive)
20,CC(NC(=O)c1ccco1)c1ccc2c(c1)OCO2 (configuration not stated),-2.24% (inactive)
21,CC(C)C(NS(=O)(=O)c1cccs1)C(=O)Nc1nc(C(C)(C)C)cs1 (configuration not stated),-2.46% (inactive)
22,CCN1C(=NCCc2cccnc2)N[C@@H](c2ccccc2)[C@H](C(=O)OC)[C@H]1C,3.2% (inactive) and 1.95% (inactive)
23,CC1=C(C)CC(C(=O)NNC(=O)c2csc3c2CCC(C(C)(C)C)C3)C(C(=O)O)C1 (configuration not stated),-0.879% (inactive)
24,CCOc1ccc(NC(=O)C/C(C)=N/NC(=O)Cc2cccs2)cc1,11.9% (inactive)
25,O=C(c1ccc(-c2ccccc2)cc1)C1CCCN(C(=O)c2cncs2)C1 (configuration not stated),-0.779% (inactive)
26,COC(=O)c1sccc1N/N=C(\C)c1ccc(F)c(Cl)c1,7.97% (inactive)

row,Compound,max response
1,C/C(=N/NC(=O)c1ccc(NC(=O)c2ccc(F)cc2)cc1)c1ccccc1,11% (inactive)
2,Oc1ccc(-n2nnnc2SCc2c(F)cccc2Cl)cc1,-2.8% (inactive)
3,O=C(NCc1ccco1)c1nc(-c2ccccc2)n(-c2ccccc2)n1,-1.99% (inactive)
4,CCOC(=O)c1cc(C)sc1NC(=O)C1CCC1,6.29% (inactive)
5,O=c1[nH]c(-c2cccs2)nc2ccccc12,20% (inactive)
6,N#CC(=C1SC=CS1)c1nc(-c2ccccc2)cs1,58.5% (active)
7,CC1=CC(C)(C)NC(=S)N1c1ccccc1,-0.571% (inactive)
8,COc1ccc(CNS(=O)(=O)c2ccc(-c3cnc(C4CC4)o3)cc2)cc1,-0.963% (inactive)
9,COc1ccc2oc(=O)c(C(=O)N3CCCc4ccccc43)cc2c1,0.681% (inactive)
10,Cc1ccc(CNC(=O)C2(C(F)(F)F)C/C(=C\CCO)CCCO2)o1 (configuration not stated),7.26% (inactive)
11,Cc1c(C(=O)N2CCN(c3ccc(F)cc3)CC2)oc2c1C(=O)CCC2,-3.49% (inactive)
12,Cc1ccc(-c2csc(NC(=O)c3cccs3)n2)cc1,60.5% (active)
13,Cc1ccc(CN2CCNC(=O)C2CC(=O)NCc2csc(C(C)C)n2)cc1 (configuration not stated),-3.12% (inactive)
14,CCOC(=O)CNc1nc(Cl)nc(Nc2ccc(OC)cc2OC)n1,-3.67% (inactive)
15,O=[N+]([O-])c1cc(S(=O)(=O)Nc2cccc(Cl)c2)ccc1N=Nc1c(O)[nH]c2ccccc12,-1.65% (inactive)
16,Nc1nc(SCC(=O)NCCN2CCOCC2)nc2sc3c(c12)CCC3,-2.27% (inactive)
17,Cc1cc(/C=N/Nc2ccc([N+](=O)[O-])cn2)c(C)n1-c1cccc(C(=O)O)c1,27.7% (active)
18,Cc1cccc(N2CCN(C(=O)CN(C)S(=O)(=O)c3ccc4c(c3)CCC(=O)N4)CC2)c1C,-5.43% (inactive)
19,O=S(=O)(Nc1ccccn1)c1cccc(S(=O)(=O)c2ccc(Cl)cc2)c1,1.04% (inactive)
20,COCCNC(=O)C1CCN(C(=O)C2CC(=O)N(c3ccc(C)cc3)C2)CC1 (configuration not stated),1.44% (inactive)
21,CC(C)(C)c1ccc(C(=O)NCc2nnc(SCC(=O)N3CCCc4ccccc43)n2-c2ccccc2)cc1,-1.48% (inactive)
22,O=C(OCC(=O)c1c[nH]c2ccccc12)c1cccc(O)c1,72.9% (active)
23,CCOc1ccc(CN(C)C(=O)c2ccc(=O)[nH]c2)cc1,-4.67% (inactive)
24,CN(C)C(=O)Cn1c(=O)n(S(=O)(=O)c2ccccc2)c2ccccc21,-2.7% (inactive)
25,O=C(CN1CCSCC1)N/N=C/c1ccc(Cl)cc1,11.3% (inactive)
26,O=C(NC(=O)c1ccccc1)NC(=O)c1ccccc1,8.89% (inactive)

row,Compound,max response
1,CCOC(=O)c1cc2n(c1N)-c1ccccc1C2=O,16.1% (active)
2,CSc1nnc(CNC(=O)c2ccccc2)n1-c1ccc(F)cc1,-2.44% (inactive)
3,CN(CCc1ccccn1)C(=O)c1ccc(OC2CCN(Cc3ccccn3)CC2)cc1,0.254% (inactive)
4,CCOC(=O)c1ccccc1N1C(=O)C2Sc3[nH]c(=O)sc3C(/C=C/c3ccccc3)C2C1=O (configuration not stated),-1.12% (inactive)
5,Cc1ccc(-n2ncc3c(Nc4cccc(C(=O)O)c4)ncnc32)cc1,45.3% (active)
6,COc1ccc(C(=O)Nc2ccc(C(=O)NCC3CCCO3)cc2)c(OC)c1OC (configuration not stated),-0.955% (inactive)
7,CCc1c(C)sc(NC(=O)c2ccc(Br)o2)c1C(=O)OC,5.7% (inactive)
8,CCc1ccc(CNC(=O)CCc2nc(-c3cccs3)no2)cc1,-4.69% (inactive)
9,CCOC(=O)c1sc(=NC(=O)/C=C/c2cccs2)n(C)c1C,45% (active)
10,CCOC(=O)CNC(=O)/C=C/c1c(Cl)cccc1Cl,-3.14% (inactive)
11,CCOc1ccc(/C=N/Nc2nncc(-c3ccccc3)n2)cc1OC,5.88% (inactive)
12,CC(C)CCNC(=O)Cn1c(=O)oc2cc(S(=O)(=O)N3CC(C)CC(C)C3)ccc21 (configuration not stated),-7.3% (inactive)
13,Cc1ccc(NN=C2C(=O)OC(C)(C)OC2=O)c(C)c1,52% (active)
14,Cc1cc(OCC(=O)N2CCN(c3ncccn3)CC2)ccc1Cl,-2.98% (inactive)
15,Cc1cccc(NC(=O)Nc2nnc(-c3ccccc3)o2)c1,2.04% (inactive)
16,Clc1ccc(Cc2nnc(-c3cccs3)o2)cc1,32.7% (active)
17,Cc1ccnc(N2C(=O)c3ccccc3C2Nc2ccc3c(c2)OCCO3)c1 (configuration not stated),42.1% (active)
18,COc1ccc(NC(=O)N2CCC(Cc3ccccc3)CC2)cc1,19.5% (active)
19,COc1ccc(C(=O)/C=C/c2ccc(OC3CSC3)cc2)cc1,-1.52% (inactive)
20,CC(C)(C)NC(=O)NC(=O)COC(=O)Cc1c(F)cccc1Cl,6.65% (inactive)
21,CCOc1ccc(OCC)c(NC(=O)CSc2nnc(Cn3cnc4ccccc43)n2C)c1,-0.798% (inactive)
22,COc1ccc2c(C)c(CCC(=O)NC3CC3)c(=O)oc2c1C,9.57% (inactive)
23,Cc1cc(-c2csc(N)n2)c(C)n1-c1ccccc1,28.2% (inactive)
24,O=c1[nH]nc(SCCS(=O)(=O)c2ccc(F)cc2)n1-c1ccccc1C(F)(F)F,-1.24% (inactive)
